# Laboratory results as given in PubChem BioAssay (NCATS).
# Results filed as inconclusive are left out. Where a call stands in place of a potency, no number is given. Unmarked numbers belong to inactive results. Active and inactive are the calls of the source. Calls follow the shape of the dose curve; as a rule, active = well fitted curve in the direction sought with a large enough effect; inconclusive = small, poorly fitted or top-dose-only effect, or another doubt; inactive = no such curve, though single readings can be large; an effect the other way counts as inactive or inconclusive. Square brackets hold non-standard residues; d marks the D form. Peptide text beside a SMILES is read from it. ξ: configuration not given here. ξTyr(βOH) = NC(C(=O)O)C(O)c1ccc(O)cc1
# What was measured:
# [1] = target: Cellular tumor antigen p53 (Homo sapiens) (UniProt P04637); assay: Primary qHTS for small molecule compounds that upregulate eGFP-tagged delta133p53alpha (in N-terminal) cells. (AID 2060322); conditions: NCI-H358 eGFP-delta133p53alpha fluorescence, 24 h; activation: active compounds read high; also: nearly all actives have a fitted effect of over 75% in size; also: potency is read from the fitted curve at half-maximal effect;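 as to activation: cells pre-induced with doxycycline then dosed without doxycycline; series mostly up to about 56 µM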
# Sequence of Cellular tumor antigen p53 (Homo sapiens) (P04637 whole entry, looked up): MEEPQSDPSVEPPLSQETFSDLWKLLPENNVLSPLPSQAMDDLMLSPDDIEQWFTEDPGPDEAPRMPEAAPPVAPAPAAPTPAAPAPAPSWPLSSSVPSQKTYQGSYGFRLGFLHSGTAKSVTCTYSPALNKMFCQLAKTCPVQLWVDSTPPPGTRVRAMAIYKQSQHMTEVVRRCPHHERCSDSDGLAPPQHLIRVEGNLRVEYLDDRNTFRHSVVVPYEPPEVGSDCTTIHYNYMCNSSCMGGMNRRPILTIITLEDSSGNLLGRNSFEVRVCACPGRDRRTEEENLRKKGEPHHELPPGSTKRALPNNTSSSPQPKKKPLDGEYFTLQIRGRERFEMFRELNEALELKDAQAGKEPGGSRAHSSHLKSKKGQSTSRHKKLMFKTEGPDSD
# Procedure, shortened: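 NCI-H358 cells pre-induced 24 h with 10 ng/ml doxycycline for eGFP-delta133p53alpha, plated dox-free and exposed 24 h at 37C to titrated compounds. Fixed, Hoechst-stained; gated GFP peak intensity by laser scanning cytometry, normalized to DMSO (0%) and 57.5 uM 5-azacytidine (100%).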
# [2] = target: Aldehyde dehydrogenase, mitochondrial (Homo sapiens) (UniProt P05091); assay: qHTS for Inhibitors of the Aldehyde Dehydrogenase Family (ALDH2) Primary screen (AID 2061308); also: nearly all actives have a fitted effect of over 55% in size
# [3] = target: Retinaldehyde dehydrogenase 3 (Homo sapiens) (UniProt P47895); assay: qHTS for Inhibitors of the Aldehyde Dehydrogenase Family (ALDH1A3) Primary screen (AID 2061315)
SMILES,activation [1] [%],Potency [2],Potency [3],"activity change, negative = inhibition [2]","activity change, negative = inhibition [3]",Potency [1]
CC(=O)/C=C/C1(O)C(C)(C)CC(O)CC1(C)O (configuration not stated),12.2,inactive,inactive,–,–,–
C[C@@H]1O[C@@H](O[C@H]2[C@H](O)[C@@H](O[C@@H]3O[C@H](CO)[C@@H](O)[C@H](O[C@@H]4O[C@H](CO)[C@@H](O)[C@H](O)[C@H]4O)[C@H]3O)[C@H](O[C@H]3CC[C@@]4(C)C(=CC[C@@H]5C4CC[C@@]4(C)C5C[C@@H]5OC6(CC[C@@](C)(CO[C@@H]7O[C@H](CO)[C@@H](O)[C@H](O)[C@H]7O)O6)[C@@H](C)[C@@H]54)C3)O[C@@H]2CO)[C@H](O)[C@H](O)[C@H]1O (some centres not stated),-25.2,–,–,9.58% [at 11.2 µM],9.26% [at 11.2 µM],–
CC1CC(=O)C2=C(O1)OC1(C)CCC3C(C)(C)C=CC(=O)C3(C)C1C2 (configuration not stated),-29.5,inactive,inactive,–,–,–
C[C@@H](O)[C@H](N)C(=O)N1CCC[C@H]1C(=O)N1CCC[C@H]1C(=O)N[C@H](C(N)=O)[C@@H](C)O (H-TPPT-NH2),1,–,–,5.09% [at 11.2 µM],-29.1% [at 11.2 µM],–
CC1(C)CCC[C@]2(C)[C@H]3CC(=O)O[C@]3(C)CC[C@@H]12,20.3,inactive,inactive,–,–,–
N#CC1C(=O)N=C(c2cc(Cl)ccc2O)C=C1c1cc(OCc2ccccc2)cc(OCc2ccccc2)c1 (configuration not stated),-17.7,inactive,inactive,–,–,–
O=C(OCC1=CC(O)C2C=CO[C@@H](O[C@@H]3O[C@H](CO)[C@@H](O)[C@H](O)[C@H]3O)C12)c1ccccc1 (some centres not stated),-17.6,inactive,inactive,–,–,–
C[C@H]1CC[C@@]2(OC1)O[C@H]1CC3C4CC[C@H]5C[C@@H](O)[C@H](O)C[C@]5(C)C4=CC(=O)[C@]3(C)[C@H]1[C@@H]2C (some centres not stated),14.3,inactive,inactive,–,–,–
CC(C)(C)NC(=O)[C@H]1CC[C@H]2[C@@H]3CC[C@H]4NC(=O)CC[C@]4(C)[C@H]3CC[C@]12C,21.7,inactive,inactive,–,–,–
CC(C)=CC/C=C(/C)[C@H]1CC[C@]2(C)[C@@H]1[C@H](O)CC1[C@@]3(C)CC[C@H](O)C(C)(C)[C@@H]3[C@@H](O[C@@H]3O[C@H](CO)[C@@H](O)[C@H](O)[C@H]3O[C@@H]3O[C@@H](C)[C@H](O)[C@@H](O)[C@H]3O)C[C@]12C (some centres not stated),-7.63,inactive,inactive,–,–,–
CCN1CCC[C@@H]1CNC(=O)c1ccc2c(c1)NC(=O)c1cccc(C)c1S2,19.7,inactive,inactive,–,–,–
CC(=O)O[C@@H]1C[C@H](O)[C@@]23CO[C@H](O)[C@]1(C)C2C[C@@H](O)[C@]1(C)C3C(=O)[C@H](OC(C)=O)[C@@]2(C)[C@H](c3ccoc3)C[C@H]3O[C@]321 (some centres not stated),-1.79,inactive,inactive,–,–,–
CC(=C\C(C)O)/C=C(\C)C(=O)CC1CC(CC(N)=O)CC(=O)O1 (configuration not stated),-16.8,inactive,inactive,–,–,–
COC(=O)C1(C)CCCC2(C)c3ccc(C(C)C)cc3C(O)C(O)C12 (configuration not stated),-14.3,inactive,inactive,–,–,–
CC1CCC2(C(=O)O)CCC3(C)C(=CCC4C5(C)C[C@@H](O)[C@@H](O)C(C)(CO)C5CCC43C)C2C1(C)O (some centres not stated),11.6,inactive,inactive,–,–,–
C=CC(C)(C)c1[nH]c2cc3c(cc2c1CC1NC(=O)C2CCCN2C1=O)C=CC(C)(C)O3 (configuration not stated),-13,inactive,inactive,–,–,–
OCC1=C[C@@H](O)[C@@H]2C=CO[C@@H](O[C@@H]3O[C@H](CO)[C@@H](O)[C@H](O)[C@H]3O)[C@H]12,-32.8,inactive,inactive,–,–,–
CC1CCC2(CO)C(C(=O)O)=CCCC2C1(C)CCc1ccoc1 (configuration not stated),14.3,inactive,inactive,–,–,–
O=C(/C=C/c1ccc(O)cc1)OC[C@H]1O[C@H](O[C@@]2(CO)O[C@@H](CO)[C@H](O)[C@H]2O)[C@H](O)[C@@H](O)[C@@H]1O,6.25,inactive,inactive,–,–,–
COC(=O)N1CCC(n2ncc3c(N4CCOCC4)nc(-c4ccc(NC(=O)Nc5ccc(CO)cc5)cc4)nc32)CC1,–,inactive,inactive,–,–,21.3 µM (active)
C[C@H]1CC[C@H]2[C@@H](C=C[C@@](C)(O)[C@]2(C)C(=O)CCO)C1,-9.16,inactive,inactive,–,–,–
CC(C)=CCC[C@](C)(O[C@@H]1O[C@H](CO[C@@H]2OC[C@@H](O)[C@H](O)[C@H]2O)[C@@H](O)[C@H](O)[C@H]1O)[C@H]1CC[C@]2(C)[C@@H]1[C@H](O)C[C@@H]1[C@@]3(C)CC[C@H](O[C@@H]4O[C@H](CO)[C@@H](O)[C@H](O)[C@H]4O[C@@H]4O[C@H](CO)[C@@H](O)[C@H](O)[C@H]4O)C(C)(C)[C@@H]3CC[C@]12C,-8.33,inactive,inactive,–,–,–

SMILES,activation [1] [%],Potency [2],Potency [3],"activity change, negative = inhibition [2]","activity change, negative = inhibition [3]",Potency [1]
C/C=C1\[C@H](O[C@@H]2O[C@H](CO)[C@@H](O)[C@H](O)[C@H]2O)OC=C(C(=O)O)[C@H]1CC(=O)OCCc1ccc(O)cc1,0.763,inactive,inactive,–,–,–
CC(C)C(NC(=O)c1ccc(O)cc1)C(=O)N1CCCC1C(=O)Nc1c(O)cccc1C(=O)O (configuration not stated),-0.763,inactive,inactive,–,–,–
Cc1ccn(-c2cc(Cl)ccc2[C@@H](Oc2cc(-c3ccc(C[C@H](N)C(=O)O)cc3)nc(N)n2)C(F)(F)F)n1,-7,inactive,inactive,–,–,–
C[C@@H]1C(=O)O[C@H]2[C@H](O)C34[C@H]5C[C@@H](C(C)(C)C)C36[C@@H](OC(=O)[C@@H]6O)O[C@@]4(C(=O)O5)[C@@]12O (some centres not stated),0.763,inactive,inactive,–,–,–
CC(C)C1NC(=O)CNC(=O)C2CCCN2C(=O)C(Cc2c[nH]c3ccccc23)NC(=O)CNC(=O)C(C(O)c2ccc(O)cc2)NC(=O)CNC1=O (configuration not stated) (cyclo(G[ξTyr(βOH)]GWPGV); configuration not given here),-9.92,inactive,inactive,–,–,–
CC(C)COc1ccc(CNC(=O)N(Cc2ccc(F)cc2)C2CCN(C)CC2)cc1,-15.7,inactive,inactive,–,–,–
C[C@@H]1O[C@@H](O[C@H]2[C@H](OC(=O)[C@]34CCC(C)(C)C[C@H]3C3=CCC5[C@@]6(C)CC[C@H](O[C@@H]7O[C@H](C(=O)O)[C@@H](O)[C@H](O)[C@H]7O[C@@H]7O[C@H](CO)[C@H](O)[C@H](O)[C@H]7O)[C@@](C)(C=O)C6CC[C@@]5(C)[C@]3(C)C[C@H]4O)O[C@H](C)[C@H](O[C@@H]3O[C@H](C)[C@H](O)[C@H](O)[C@H]3O)[C@@H]2O)[C@H](O)[C@H](O)[C@H]1O[C@@H]1OC[C@@H](O)[C@H](O[C@@H]2O[C@H](CO)[C@@H](O)[C@H](O)[C@H]2O)[C@H]1O (some centres not stated),-6.87,–,–,-7.78% [at 11.2 µM],-11.5% [at 11.2 µM],–
CC(=O)O[C@H]1C[C@@]2(C)[C@@H](CC[C@H]3[C@@]4(C)C=CC(=O)[C@@H](C)[C@@H]4[C@H](O)C(=O)[C@@]32C)/C1=C(/CCC=C(C)C)C(=O)O,17.6,inactive,inactive,–,–,–
CNC12CC3C[C@@](C)(C1)C[C@](C)(C3)C2,-6.33,inactive,inactive,–,–,–
CC12CC(O)C(O)C=C1c1cc(O)cc(O)c1C(=O)O2 (configuration not stated),-7.63,inactive,inactive,–,–,–
C=C(C)[C@@H]1CC[C@]2(C(=O)O)CC[C@]3(C)[C@H](CCC4[C@@]5(C)CCC(=O)C(C)(C)C5C(O)C[C@]43C)C12 (some centres not stated),13,inactive,inactive,–,–,–
C[C@]1(O)CC[C@@H]2C(C(=O)O)=CO[C@@H](O[C@@H]3O[C@H](COC(=O)c4ccc(O)cc4)[C@@H](O)[C@H](O)[C@H]3O)[C@@H]21,0.893,inactive,inactive,–,–,–
O=C(O)C(Cc1ccccc1)NC(=O)C1CCCN1 (stereo not drawn) (H-Pro-Phe-OH; configuration not given here),-13.7,inactive,inactive,–,–,–
C=C1C2(C)CC3C4(C)C=CC(=O)OC(C)(C)C4CCC3(C)C1(C(=O)OC)C(=O)C(C)(O)C2=O (configuration not stated),-21.4,inactive,inactive,–,–,–
COc1cc(O)cc(OC2OC(CO)C(O)C(O)C2O)c1 (configuration not stated),21.4,inactive,inactive,–,–,–
C[C@@H]1CCC2C(C)(C)[C@H](O)[C@H](O)C[C@]2(C)[C@@]12Cc1c(O)cc3c(c1O2)CN(CCCC(=O)O)C3=O (some centres not stated),-3.05,inactive,inactive,–,–,–
COC1/C=C/C(C)(O)C(SCC(N)C(=O)O)CC(=O)OC(C)C(C)CC/C=C/1C (configuration not stated),0.763,inactive,inactive,–,–,–
CC(C)(C)Nc1nc2cc(Cl)c(Cl)cc2nc1S(C)(=O)=O,–,inactive,inactive,–,–,3.38 µM (active)
CC1NC(=O)C(Cc2c[nH]c3ccccc23)NC1=O (configuration not stated),-13.7,inactive,inactive,–,–,–
C=C1C(OC(C)=O)CCC2(C)CC3(O)OC(=O)C(C)=C3CC12 (configuration not stated),-3.57,inactive,inactive,–,–,–
C[C@@H]1C(=O)O[C@H](C)[C@H]1C[C@@H](O)[C@](C)(O)[C@H]1CC[C@@]2(O)C3=CC(=O)[C@@H]4C[C@@H](O)[C@@H](O)C[C@]4(C)C3CC[C@]12C (some centres not stated),-5.36,inactive,inactive,–,–,–
CC1=C(C)C(=O)OC(C(C)(O)C2CCC3C4CC=C5CC(OC6OC(COC7OC(CO)C(O)C(O)C7O)C(O)C(O)C6O)CC(O)C5(C)C4CCC32C)C1 (configuration not stated),-6.87,inactive,inactive,–,–,–
